Screening results from PubChem BioAssay.
CF NFkB block: inhibitors of cystic fibrosis induced NF-kB | inhibition, % at 5 µM | KKLEB NF-kB-GFP reporter, PAF-induced, GFP fluorescence overnight | 0.86% of 360,000 active;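 active = at least 50% inhibition at 5 µM, scaled per plate between neutral and stimulator controls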;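 note: PAF is a Pseudomonas aeruginosa culture filtrate used as stimulus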
Peg3 promoter: Peg3 promoter activity inhibition; 1.7% of 360,000 active; inhibition, % at 20 µM; HeLa PEG-Prom luciferase reporter, luminescence, overnight;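 active = inhibition of at least 50% at 20 µM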
KKLEB cytotox: reduces viability of KKLEB cystic fibrosis airway cells; KKLEB CF airway cells viability, ATPlite luminescence, overnight; active compounds read low; cells stimulated with P. aeruginosa culture filtrate; activity change (cytotoxicity), % at 5 µM; 0.36% of 360,000 active;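 active = corrected activity change at or below -50% at 5 µM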
TRPM1 prom inh: inhibitors of MITF-driven TRPM1 promoter in melanoma cells; SK-MEL-5 TRPM1 promoter luciferase, 24 h; inhibition, % at 12.5 µM; 0.83% of 330,000 active; AID 488899;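 active = mean inhibition across replicates of 60% or more, whatever share of single replicates reaches that level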
CHOP inh: blocks CHOP induction under ER stress | CHO-K1 CHOP-promoter luciferase, tunicamycin-induced, 15-18 h | inhibition, % at 10 µM | 3.8% of 220,000 active | AID 2732;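 active = compounds that reduced the stress-induced luciferase reporter signal by more than about 70% of percent inhibition, limit read from the data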
HIF-2a block: HIF-2a inhibition; inhibition, % at 18.8 µM; 786-0 RCC cells HIF-2a reporter, luciferase luminescence, overnight; 0.72% of 360,000 active; AID 624352;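 active = inhibition of the luminescence signal of 40% or more relative to plate controls, in a single-dose primary screen at 18.75 µM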
CF NFkB inh conf: confirmation of cystic fibrosis induced NF-kB inhibitors; AID 602472; KKLEB CF airway cells, PAF-induced NF-kB-GFP fluorescence, overnight; 64% of 1,300 active; inhibition, % at 5 µM; shares compounds with CF NFkB block; in the data active = inhibition above about 40%;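 note: stimulus PAF is a Pseudomonas aeruginosa filtrate and not platelet activating factor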
Large screens that a line does not name were inactive (follow-up assays come after a bar, where shown). Compounds with a hit are over-represented: about 4.3% of the library has one in this group of screens.

CCCCOc1ccc(/C=C/C(=O)OCC(=O)NC2CCS(=O)(=O)C2)cc1OCC (stereo not given)	none (no result: CHOP inh)
Fc1ccc(C2=Nn3c(nnc3-c3n[nH]c4c3CCC4)SC2)cc1	none
CCOc1ccc(C(C(=O)NCC2CCCO2)N(Cc2cccs2)C(=O)c2snc(C(N)=O)c2N)cc1 (stereo not given)	CF NFkB block 72.0 (no result: CHOP inh) | CF NFkB inh conf 71.7
CCOC(=O)c1c2c3c(cccc3n(C)c1=O)C(=O)c1ccccc1-2	none (no result: CHOP inh)
COc1cccc(CCN2C(=O)CCC3=C2CCC3=O)c1	none (no result: TRPM1 prom inh, CHOP inh)
O=C(Nc1ncccc1O)c1ccc(S(=O)(=O)Nc2ccccc2)cc1	none (no result: CHOP inh)
c1cnc2ccc3c(c2c1)COCO3	none (no result: CHOP inh)
Cc1ccc2oc(=O)c3cnn(CC(=O)Nc4cc(-c5cccc(F)c5)no4)c3c2c1	CF NFkB block 53, CHOP inh 96 (no result: TRPM1 prom inh) | CF NFkB inh conf inactive
O=C(c1ccccc1)c1c[nH]c2ccccc12	none (no result: CHOP inh)
Cc1cccc(N=c2oc3cc(O)ccc3cc2C(N)=O)c1	CF NFkB block 67.8 | CF NFkB inh conf 71.8
Nc1nc(N)nc(-c2cc([N+](=O)[O-])ccc2O)n1	CF NFkB block 61, Peg3 promoter 60 (no result: CHOP inh) | CF NFkB inh conf 73
CC(=O)c1ccc(-n2c(C)c(C(C)=O)c3cc(O)ccc32)cc1	CF NFkB block 56 (no result: CHOP inh) | CF NFkB inh conf 66
COc1ccccc1[C@]1(C)ON(c2ccccc2C(F)(F)F)C1=O	CF NFkB block 55.5, Peg3 promoter 81.9 (no result: CHOP inh) | CF NFkB inh conf 70.2
COc1ccc(CNC(=O)C[C@H]2C[C@H](C(=O)N3CCCCC3)[C@@]3(CCc4ccccc4)c4[nH]c5ccc(Cl)cc5c4CCN3C2=O)cc1OC	CF NFkB block 51 (no result: CHOP inh) | CF NFkB inh conf inactive
O=[N+]([O-])c1ccc(N=Nc2ccc(O)cc2O)cc1	none
CC(=O)Oc1c(Br)cc(N(C(C)=O)S(=O)(=O)c2ccccc2)c2ccccc12	CF NFkB block 88 (no result: CHOP inh) | CF NFkB inh conf 74
O=C(N/N=C\c1ccccc1)c1ccccc1-n1cccc1	none
COc1ccc(Cl)cc1NC(=O)c1nnn(CC(=O)Nc2cc(C)cc(C)c2)c1N	none (no result: CHOP inh)
O=C(NCc1cccnc1)c1cc(C2CCCN(C(=O)c3cccs3)C2)on1 (stereo not given)	none (no result: TRPM1 prom inh, CHOP inh)
Oc1ccc(C[C@H]2CNC(=S)N2CC2CCCN2C[C@H](Cc2ccc(O)cc2)N2C[C@H](Cc3ccccc3)N(CC3CCCCC3)C2=S)cc1 (stereo not given in full)	CF NFkB block 52, Peg3 promoter 92 (no result: CHOP inh) | CF NFkB inh conf 45
NC1(C(=O)O)CSSC1	CF NFkB block 62, Peg3 promoter 82, TRPM1 prom inh 65 (no result: CHOP inh) | CF NFkB inh conf 57
CC(=O)c1c(C)n(-c2ccc(C)cc2C)c2ccc(O)cc12	CF NFkB block 65 (no result: CHOP inh) | CF NFkB inh conf 69
CCOC(=O)[C@]12CCC=C1N(Cc1ccc(Cl)cc1Cl)C(=O)[C@H](CC(=O)N1CCC(c3ccccc3)CC1)C2	none (no result: CF NFkB block, Peg3 promoter, KKLEB cytotox, TRPM1 prom inh, CHOP inh)
CC(=O)Oc1ccc(N(C(C)=O)S(=O)(=O)c2cccs2)c2ccccc12	CF NFkB block 56 | CF NFkB inh conf 67
COc1cccc(N2CC(NS(=O)(=O)c3cccnc3)CC2=O)c1 (stereo not given)	none (no result: CHOP inh)
COc1nc(=O)n(C2C=CC(=O)O2)cc1F (stereo not given)	CF NFkB block 87 (no result: TRPM1 prom inh, CHOP inh) | CF NFkB inh conf inactive
Cc1ccccc1N1C(=O)c2cccc([N+](=O)[O-])c2C1=O	none
CCN(CC(=O)Nc1c(F)cccc1F)C(=O)c1ccc(N2CCCC2=O)cc1	none (no result: CHOP inh)
Oc1ccccc1/C=N/Nc1nccnc1Cl	none
COc1cccc(NC(=O)Cn2nnc(C(=O)Nc3cc(Cl)ccc3OC)c2N)c1	CF NFkB block 55.7 (no result: CHOP inh) | CF NFkB inh conf inactive
CC(C)C[C@@H](CN1CCC[C@@H]1CN1C(=S)NC[C@@H]1Cc1ccc(O)cc1)N1C[C@H](Cc2ccc(O)cc2)N(CC2CCCCC2)C1=S	CF NFkB block 67, Peg3 promoter 98 (no result: TRPM1 prom inh, CHOP inh) | CF NFkB inh conf 46
O=C(Nc1ccc2c(c1)CCO2)Nc1nnc([C@H]2C[C@H](O)[C@@H](CO)O2)s1	none (no result: TRPM1 prom inh, CHOP inh)
COc1cccc(/C=N/n2c(N)c(S(=O)(=O)c3cccs3)c3nc4ccccc4nc32)c1OC	CF NFkB block 54 | CF NFkB inh conf inactive
Cc1cc(C)n(CCNC(=O)[C@H]2O[C@@H](n3ccc(=O)[nH]c3=O)[C@H](O)[C@@H]2O)n1	none (no result: TRPM1 prom inh, CHOP inh)
COc1ccc(/C=N/Nc2ncnc(Cl)c2N)cc1OC	none
COc1ccc(NC(=O)Cn2nnc(C(=O)Nc3ccc(F)c(Cl)c3)c2N)cc1	CF NFkB block 60.6 (no result: CHOP inh) | CF NFkB inh conf inactive
CCOC(=O)Nc1nc(-c2ccccc2)c(C(=O)c2ccccc2)s1	CF NFkB block 53.1 | CF NFkB inh conf 77.2
CC(C)(C)NC(=O)[C@@H]1CN(Cc2cccnc2)CCN1C[C@@H](O)C[C@@H](Cc1ccccc1)C(=O)N[C@H]1c2ccccc2C[C@H]1O	none (no result: CHOP inh)
CCOc1ccc(-n2c(C)c(C(C)=O)c3cc(O)ccc32)cc1	CF NFkB block 57 (no result: CHOP inh) | CF NFkB inh conf 84
COCCN(C(=O)c1cc(Cl)ccn1)c1c(N)n(Cc2ccccc2)c(=O)[nH]c1=O	none (no result: CHOP inh)
CCC(Oc1ccc(C)cc1)C(=O)Nc1ccccc1C(=O)N1CCOCC1 (stereo not given)	none (no result: CHOP inh)
CC(C)OCCCNC(=O)c1c(N)n(/N=C/c2ccccn2)c2nc3ccccc3nc12	CF NFkB block 56.4 | CF NFkB inh conf inactive
COc1ccc(OC)c(Nc2ncnc3ccc(Br)cc23)c1	CF NFkB block 54 (no result: CHOP inh) | CF NFkB inh conf 68
COc1ccc(NC(=O)c2cc3c(-c4ccc(OC)c(OC)c4)nn(C)c3s2)cc1OC	CF NFkB block 87 | CF NFkB inh conf 62
Fc1ccc2cnc(-c3ccccc3)c(-c3ccc(C(F)(F)F)cc3)c2c1	none (no result: CHOP inh)
